Gli-Sufu block: Gli-Sufu pathway antagonism; Sufu-KO-LIGHT fibroblasts, Gli luciferase reporter luminescence; hit rate 0.74% among 340,000; inhibition, % at 5 µM; AID 588413;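 active = inhibition above about 55%, limit read from the data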
COUP-TFII inh: inhibitors of human COUP-TFII (NR2F2). P24468. HEK293T NGFI-A luciferase reporter, luminescence. inhibition, % at 8.6 µM. hit rate 0.7% among 370,000. AID 686940;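 active = inhibition above a per-plate cutoff, mean inhibition of test wells between control levels plus 3 SD, cut at about 38% in these data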;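 also: cells cotransfected with COUP-TFII expression vector driving the NGFI-A reporter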
Target sequence (P24468 whole entry, looked up): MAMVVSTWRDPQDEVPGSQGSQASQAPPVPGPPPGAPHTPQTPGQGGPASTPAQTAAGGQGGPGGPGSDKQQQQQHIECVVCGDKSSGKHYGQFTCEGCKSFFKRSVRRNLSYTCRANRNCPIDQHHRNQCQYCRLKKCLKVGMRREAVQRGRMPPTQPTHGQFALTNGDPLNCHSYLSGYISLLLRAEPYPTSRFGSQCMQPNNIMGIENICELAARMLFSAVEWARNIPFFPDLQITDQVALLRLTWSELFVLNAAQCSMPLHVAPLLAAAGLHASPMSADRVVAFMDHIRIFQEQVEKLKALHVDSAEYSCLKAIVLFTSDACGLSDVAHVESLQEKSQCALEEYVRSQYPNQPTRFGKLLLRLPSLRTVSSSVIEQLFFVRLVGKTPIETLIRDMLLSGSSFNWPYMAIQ
SMARCA2 act: SMARCA2 function activation, primary screen; MG213 cells, MMTV-luciferase reporter, dexamethasone, overnight; activation, % at 9.1 µM; hit rate 1% among 370,000; AID 652017; in the data active = activation above about 7.8%
GAA850 FXN act: increases GAA850 frataxin promoter reporter activity | HEK293 lucGAA850 FXN promoter luciferase reporter, 24 h; percent of 10 µM SAHA response | activation, % at 6 µM | hit rate 0.56% among 360,000 | AID 540364;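 active = activation above the average of all compounds screened plus 3 SD, cutoff fixed separately per campaign, cut at about 7.5% in these data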
GalR3 antagonist: antagonists of human GalR3 | O60755 | HEK293 GalR3-CNG cAMP membrane potential fluorescence; galR3 body fused to GalR1 C-terminus | inhibition, % at 3 µM | hit rate 0.44% among 360,000 | AID 651719;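 active = inhibition above the screen-wide average plus 3 SD, cut at about 13% in these data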;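 also: forskolin and galanin both at EC90 stimulate the cells; cAMP rise reported by CNG channel membrane potential dye signal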
Target sequence (O60755 1-299 limits assumed): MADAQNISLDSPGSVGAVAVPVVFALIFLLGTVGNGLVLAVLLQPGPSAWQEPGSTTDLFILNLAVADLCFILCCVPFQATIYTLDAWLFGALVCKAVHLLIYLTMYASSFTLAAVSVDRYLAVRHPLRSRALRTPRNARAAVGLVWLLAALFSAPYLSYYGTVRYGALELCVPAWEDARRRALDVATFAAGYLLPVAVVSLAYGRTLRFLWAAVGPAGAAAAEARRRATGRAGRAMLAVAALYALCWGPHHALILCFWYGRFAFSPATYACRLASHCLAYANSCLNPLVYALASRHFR
H9c2 protect: myocardial damage modulation in H9c2 cells | H9c2 cardiomyocytes, H2O2 injury protection, ATPLite, 2 h | protection from H2O2 cell death, % at 20 µM | hit rate 0.63% among 360,000 | AID 588492;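 active = compounds giving at least 50% protection of heart cells from peroxide-induced death in the single-dose screen, raw or plate-pattern-corrected value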
Gal4-VP16 ctr: counter-screen for COUP-TFII antagonists: inhibitors of VP16; shares compounds with COUP-TFII inh; HEK293 Gal4-VP16 luciferase reporter, luminescence; inhibition, % at 8.5 µM; hit rate 25% among 2,500; in the data active = inhibition above about 13%
NR2F2 inh conf: confirmation of human COUP-TFII (NR2F2) inhibitors; inhibition, % at 8.5 µM; HEK293 NGFI-A luciferase reporter, luminescence; shares compounds with COUP-TFII inh; hit rate 45% among 2,500;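 active = mean inhibition over three repeats above a set limit taken from the earlier primary screen, cut at about 38% in these data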
Of the large screens only hits and unclear results are named; the others gave an inactive call (follow-up assays come after a bar, where shown). In the library only some 3.4% were active in any assay of this set; here they are far more common.

Cc1onc(-c2ccccc2Cl)c1C(=O)N1CCCC1	none
CCCCNC(=O)c1nc(C2CCN(S(=O)(=O)c3ccc(F)c(F)c3)CC2)oc1-c1ccccc1	none (no result: Gli-Sufu block, GAA850 FXN act)
COc1ccc(CN(CC(=O)NCc2ccc(F)cc2)C(=O)CCC(=O)Nc2nccs2)cc1	none
O=C/C(=C\Nc1ccccn1)c1nc2ccccc2o1	none
CCCCN1CCN(C(=O)C2CCN(S(=O)(=O)c3ccc4[nH]c(=O)oc4c3)CC2)CC1	none (no result: Gli-Sufu block, GAA850 FXN act, GalR3 antagonist, H9c2 protect)
Cc1c(/C(O)=C2/C(=O)C(=O)N(Cc3cccnc3)C2c2cccs2)cnn1-c1ccccc1 (centres undefined)	none
CC(=O)c1ccc(N(C(=O)Cc2c[nH]c3ccccc23)C(C(=O)NC2CCCCC2)c2cccs2)cc1 (centres undefined)	none
COc1ccc(C2=NS(=O)(=O)N(C)C(C(=O)N3CCc4ccccc4C3)=C2)cc1OC	COUP-TFII inh 39 | Gal4-VP16 ctr inactive | NR2F2 inh conf inactive
CCOC(=O)C1CCCN(C2CCN(Cc3nc(-c4ccccc4)no3)CC2)C1 (centres undefined)	none
COC(=O)c1ccc(COc2cccc3c2OC(C)(C)C3)cc1	none
C=CCN=c1scc(-c2ccc3c(c2)NC(=O)CO3)n1/N=C(\C)c1ccccn1	COUP-TFII inh 56.0 | Gal4-VP16 ctr inactive | NR2F2 inh conf 62.5
CC(C)CCNC(=O)[C@H]1COC(O)([C@H](Cc2ccccc2)NC(=O)[C@@H](NC(=O)OCc2ccccc2)C(C)C)CN1C (some centres undefined)	none (no result: Gli-Sufu block, SMARCA2 act, GAA850 FXN act, GalR3 antagonist, H9c2 protect)
O=C(Nc1ccc(F)c(Cl)c1)C1Cc2c(-c3ccco3)ccnc2O1 (centres undefined)	COUP-TFII inh 41 (no result: Gli-Sufu block) | Gal4-VP16 ctr inactive | NR2F2 inh conf inactive
COc1ccc2c(/C=C/c3cc[n+](C)cc3)c[nH]c2c1	COUP-TFII inh 38.2 | Gal4-VP16 ctr inactive | NR2F2 inh conf 38.9
Nc1c(Cl)cc(C2=NCCn3c2c2ccc([N+](=O)[O-])cc2[n+]3[O-])cc1Cl	none
CCCOc1ccc(C(=O)Nc2ccc(S(=O)(=O)NC3=NCCCCC3)cc2)cc1	COUP-TFII inh 42.9 | Gal4-VP16 ctr inactive | NR2F2 inh conf inactive
COCCN=C1S/C(=C\c2cc(C)n(-c3ccc(F)cc3F)c2C)C(=O)N1C	none (no result: Gli-Sufu block, SMARCA2 act, GAA850 FXN act, GalR3 antagonist, H9c2 protect)
CC1CCCCC1C(=O)N1CCC(Oc2cccnc2)CC1 (centres undefined)	none (no result: Gli-Sufu block, GAA850 FXN act, GalR3 antagonist, H9c2 protect)
CN(C)S(=O)(=O)Oc1ccsc1C(=O)Nc1cccc(Cl)c1	none
COc1cc(/C=N/NC(=O)/C(=C/c2ccccc2)CCO)ccc1O	none
CN(C)C(CNC(=O)c1cc(S(=O)(=O)N(C)c2ccccc2)ccc1Cl)c1cccs1 (centres undefined)	COUP-TFII inh 40.5 | Gal4-VP16 ctr inactive | NR2F2 inh conf inactive
O=c1/c(=C\c2cccn2-c2ccccc2)sc2nc3ccccc3n12	none
CN(C)c1ccc(CNc2ncnc3sccc23)cc1	Gli-Sufu block 62.7, COUP-TFII inh 66.2 | Gal4-VP16 ctr inactive | NR2F2 inh conf 51.6
Cc1ccc(S(=O)(=O)N(Cc2ccccc2)c2ccccc2C(=O)Nc2ccccc2C(=O)NCc2ccco2)cc1	none
CCCOc1ccc(Cn2cnc3ccccc32)cc1	COUP-TFII inh 38.0 | Gal4-VP16 ctr inactive | NR2F2 inh conf inactive
COc1ccc(N2CCN(C(=O)CCCCCn3c(=S)[nH]c4ccc(N5CCOCC5)cc4c3=O)CC2)cc1	COUP-TFII inh 42.2 (no result: Gli-Sufu block) | Gal4-VP16 ctr inactive | NR2F2 inh conf inactive
COc1ccc(S(=O)(=O)Nc2ccc3c(c2)OCO3)cc1OC	none
O=C(O)CCC(NC(=O)c1ccc(Cl)cc1)C(=O)O (centres undefined)	none
CC(=O)c1c(C)[nH]c(C(=O)C(C)Sc2nnc(NC3CC3)s2)c1C (centres undefined)	COUP-TFII inh 37.5 | Gal4-VP16 ctr inactive | NR2F2 inh conf inactive
Nc1cc[n+](CC(=O)c2ccc3c(c2)OCCO3)cc1	COUP-TFII inh 40 | Gal4-VP16 ctr inactive | NR2F2 inh conf inactive
O=C(NCCN1CCC(n2c(=O)[nH]c3ccccc32)CC1)c1ccc(C(F)(F)F)cc1C(F)(F)F	COUP-TFII inh 43.9 (no result: Gli-Sufu block, GAA850 FXN act, H9c2 protect) | Gal4-VP16 ctr inactive | NR2F2 inh conf inactive
CC(C)C[C@H](NC(=O)c1ccccn1)C(=O)N1CCC[C@H]1C(=O)NCc1ccccc1	none (no result: Gli-Sufu block, GAA850 FXN act, H9c2 protect)
COc1ccc(-n2c(N)cc(=O)[nH]c2=O)cc1	none (no result: COUP-TFII inh, SMARCA2 act, GAA850 FXN act, GalR3 antagonist, H9c2 protect)
COC(=O)[C@@H](CC(C)C)CP(=O)(OC)[C@@H](C)NC(=O)OCc1ccccc1 (some centres undefined)	none (no result: Gli-Sufu block, GAA850 FXN act, GalR3 antagonist, H9c2 protect)
COc1cccc2c(NCc3ccccc3)nc(-n3c(N)nc4ccccc43)nc12	COUP-TFII inh 100.4 (no result: Gli-Sufu block, SMARCA2 act, GAA850 FXN act, GalR3 antagonist, H9c2 protect) | Gal4-VP16 ctr 48.6 | NR2F2 inh conf inactive
Cc1c(/C(O)=C2/C(=O)C(=O)N(Cc3cccnc3)C2c2ccccn2)cnn1-c1ccccc1 (centres undefined)	COUP-TFII inh 95.2 | Gal4-VP16 ctr inactive | NR2F2 inh conf inactive
Cc1c(CCC(=O)N[C@@H](C)C(=O)O)c(=O)oc2cc3oc4c(c3cc12)CCCC4	COUP-TFII inh 46.8 | Gal4-VP16 ctr 32.6 | NR2F2 inh conf inactive
COc1ccc(C(=O)NCC(=O)N2CCNC(=O)C2)cc1OC	none
CCOC(=O)c1c(C)nn(-c2ccc(NC(=O)/C=C/C(=O)O)cc2)c1C	COUP-TFII inh 65.1 | Gal4-VP16 ctr 36.4 | NR2F2 inh conf inactive
Fc1ccccc1CNc1ncnc2sccc12	COUP-TFII inh 48.3 | Gal4-VP16 ctr inactive | NR2F2 inh conf 41.2
N/C(=N\OC(=O)c1cc(Cl)ccc1Cl)c1cccnc1	none
CCOc1ccc(CCNC(=O)c2cc3sccc3n2CC)cc1OC	COUP-TFII inh 56.7 (no result: Gli-Sufu block, GAA850 FXN act, GalR3 antagonist, H9c2 protect) | Gal4-VP16 ctr inactive | NR2F2 inh conf inactive
C=CCN(Cc1ccc2c(c1)OCO2)C(C#CC1CC1)C(C)C (centres undefined)	none (no result: Gli-Sufu block, GAA850 FXN act, GalR3 antagonist, H9c2 protect)
CC(C)(C)c1ccc(/C=N/Nc2ccc(C(=O)O)cc2)cc1	COUP-TFII inh 70.2 | Gal4-VP16 ctr inactive | NR2F2 inh conf 69.5
COC(=O)C1CN(Cc2ccc(Cl)cc2)CCS(=O)(=O)N1Cc1cn(Cc2ccc(C)cc2)nn1 (centres undefined)	none (no result: Gli-Sufu block, GAA850 FXN act, GalR3 antagonist, H9c2 protect)
C[n+]1cc2c3c(ccc2c2ccc4cc5c(cc4c21)OCO5)OCO3	COUP-TFII inh 105.8 (no result: Gli-Sufu block, GAA850 FXN act, H9c2 protect) | Gal4-VP16 ctr 95.3 | NR2F2 inh conf 106.6
COc1ccc(/C=C2/SC(=S)N(CCC(=O)O)C2=O)cc1	COUP-TFII inh 46 | Gal4-VP16 ctr inactive | NR2F2 inh conf 56
CCCCn1c2c(c(=N)c3c1CCC3)CCC2	COUP-TFII inh 47.3 | Gal4-VP16 ctr inactive | NR2F2 inh conf 39.2
CCOC(=O)c1cnc2c(OC)cccc2c1N1CC(C)CC(C)C1 (centres undefined)	COUP-TFII inh 39.6 | Gal4-VP16 ctr inactive | NR2F2 inh conf inactive
O=C(NCCc1ccccc1)c1ccc2c(c1)OCCO2	COUP-TFII inh 71 | Gal4-VP16 ctr 36 | NR2F2 inh conf 53

High-throughput results as filed in PubChem BioAssay.
